Bioassay records from PubChem.
aSyn 5UTR act: Activators via SNCA 5'UTR binding, MLPCN | alpha-synuclein 5'UTR reporter, activators screen | activity score, % (tested at 7.5 µM), hits read low | 300,000 compounds, 7.1% hits; in the data active = activity score below about -60%
* marks the source's active call; other numbers are inactive results. Only a sample is shown.

SMILES | aSyn 5UTR act
Cc1nnc(NC(=O)c2csc3c2CCCC3)s1 | -99.5*
Cc1ccc(C(=O)Nc2ccc(N3CCCC3)cc2)cc1 | -160.1*
O=C(Nc1cccc2ccccc12)c1ccccc1 | -141.6*
Cc1csc(NC(=S)NC(=O)c2ccccc2)n1 | -178.7*
CC(C)(C)C(=O)N1CCN(c2nc3ccc(Cl)cc3s2)CC1 | -237.1*
COc1ccc(C(=O)Nc2ccc(N3CCCC3)cc2)cc1OC | -166.2*
O=C/C(=C\Nc1ccccn1)c1nc2ccccc2o1 | -106.9*
Cc1cccc2cc(C#N)c(SCC#N)nc12 | 84.9
COc1ccc(NC2=Nc3ccccc3CC2)cc1 | -137.5*
O=C(NNC(=O)C1CC2CCC1C2)c1sc2ccccc2c1Cl (centres undefined) | -112.5*
O=C(CSc1nnc(-c2ccccc2Br)o1)N1CCOCC1 | -111.0*
COc1ccc(-c2nsc(SCC(=O)Nc3ccc4c(c3)OCO4)n2)cc1 | -109.0*
CCCCCOc1ccc(NC(=O)C(=O)NCCCn2ccnc2)cc1 | 62.6
Cc1cccnc1Nc1nc(-c2ccc(O)c(O)c2)cs1 | -231.6*
O=C(Nc1ccccc1)Nc1nc(-c2ccccc2)cs1 | -87.5*
O=C(COC(=O)CNC(=O)c1cccs1)Nc1ccccc1C(F)(F)F | -94.7*
Cn1cc(Cl)c(C(=O)Nc2cccc(Cl)c2Cl)n1 | -155.5*
Cc1ccc(C(=O)Nc2ccc3c(c2)OCCO3)c(C)c1 | 73.5
CCCOc1ccc(NC(=O)C2CC(=O)N/C(=N/N=C(C)/C=C/c3ccc(N(C)C)cc3)S2)cc1 (centres undefined) | -78.8*
O=C(Nc1nnc(Cc2ccccc2)s1)c1ccco1 | -94.7*
CC(C)c1ccc(NC(=S)Nc2ccc3cn[nH]c3c2)cc1 | -93.9*
COc1ccccc1N1CCN(/N=C/c2cc(Br)ccc2F)CC1 | -92.6*
Brc1ccc2oc3c(N4CCOCC4)ncnc3c2c1 | -157.5*
CC1CCC/C(=C\Nc2ccc3c(c2)OCO3)C1=O (centres undefined) | -119.4*
COc1ccc(OCC(=O)Nc2ccccc2O)cc1 | -160.1*
SMILES | aSyn 5UTR act
O=C(Nc1nc(-c2cccc3ccccc23)cs1)c1ccc2c(c1)S(=O)(=O)c1ccccc1C2=O | -142.8*
Cc1ccc(COc2ccccc2-c2cc(C(=O)N/N=C/c3cccnc3)[nH]n2)cc1 | -76.7*
CC(C)(C)c1nnc(NC(=O)COc2ccc3c(c2)OCO3)s1 | -80.5*
C/C(=C/c1oc2ccc(O)cc2c1[N+](=O)[O-])N(C)C | -95.6*
COc1cc(/C=N/Nc2cccc3cccnc23)cc(OC)c1O | -94.2*
O=C(Cc1nc2ccccc2[nH]1)c1ccc([N+](=O)[O-])cc1 | -89.8*
COc1ccc(NC(=O)c2ccccn2)cc1OC | -88.0*
O=[N+]([O-])/C(C(Cl)=C(Cl)Cl)=C(\Sc1ccccc1)N1CCCCC1 | -115.9*
CC(=O)Nc1ccc(-c2csc(NC(=O)c3ccc(C)o3)n2)cc1 | -83.3*
CC(=O)Nc1ccc2nc(SCC(=O)Nc3ccc(N4CCOCC4)c(Cl)c3)sc2c1 | -142.4*
Cc1ccc(CSc2nc3ccccc3cc2C=O)cc1 | 93.4
Cc1ccc(C(=O)CN2C(=O)c3ccccc3S2(=O)=O)cc1 | 109.4
O=C(Nc1ccccc1Br)c1ccc(OC(=S)N2CCOCC2)cc1 | -192.3*
COc1ccc2nc(Nc3ccccc3OC)sc2c1 | -153.9*
CC1(C)Cc2c(sc(NC(=O)c3ccco3)c2C#N)CO1 | -100.3*
O=C(Nc1ccc(Cl)cc1)N1CC=CCC1 | -133.8*
CCOc1ccc(-c2nc(C)c(C(C)=O)n2O)cc1 | -173.2*
O=C(c1cc2cc(Br)ccc2[nH]1)N1CCc2ccccc21 | -75.8*
O=C1CC(c2ccccc2Cl)=NN(c2ncnc3ccccc23)C1=O | -73.7*
C(=N\Nc1ncnc2nc[nH]c12)/c1cccs1 | -68.7*
CC1CCN(C(C(=O)NC2CCCCC2)c2cc3c(cc2[N+](=O)[O-])OCO3)CC1 (centres undefined) | -101.9*
COc1ccc(-c2cn3ccc4ccccc4c3n2)cc1 | -102.6*
Cc1ccc(NC(=O)C2=NNC(=O)CC2)cc1F | -74.9*
Oc1ccc(-c2nccc(-c3ccc(Cl)cc3)n2)cc1 | -84.3*
COc1ccc(NCN2C(=O)C3C4C=CC(C4)C3C2=O)cc1 (centres undefined) | -66.6*
SMILES | aSyn 5UTR act
Cc1ccc2nc(SCC(=O)N3CCCC3)[nH]c2c1 | -128.9*
CC(=O)c1sc(N/N=C\c2ccccc2O)nc1C | -188.0*
Cc1cc(O)c(C)c(O)c1/C=N/NC(=O)c1cccnc1 | 68.5
Cc1ccc(C2=Nc3ccccc3N=C(C(Cl)Cl)C2)cc1 | -76.0*
COc1cccc(-c2nnc(NC(=O)C(C)C)o2)c1 | -67.2*
C/C(=C\c1ccccc1)C(=O)NCCc1ccccc1 | -62.2*
Cc1nc2cc(NC(=O)c3ccc(Br)s3)ccc2s1 | -83.3*
COc1cc(CNCc2ccccn2)ccc1OCc1ccc(Cl)c(Cl)c1 | -113.7*
N#C/C(=C\c1ccc(OCc2ccccc2)cc1)C(=O)Nc1ccc(C(=O)O)cc1 | -95.8*
O=C(c1ccco1)N1CCN(c2ncnc3c2oc2ccccc23)CC1 | -113.1*
COc1cc(C(=O)Nc2cccc(-c3nc4cc(C)ccc4o3)c2)cc(OC)c1OC | -162.1*
Cn1c(C(=O)Nc2ccc3c(c2)OCCO3)cc2sccc21 | -86.6*
c1ccc(-c2ccc3c(c2)NCCN3)cc1 | -113.4*
O=C1C=C(c2cc3ccccc3s2)CCC1 | -86.3*
O=C(CSc1nnc(SCc2cccc3ccccc23)s1)N/N=C/c1c[nH]c2ccccc12 | -78.2*
c1ccc(-c2csc(N3CCOCC3)n2)cc1 | -145.1*
N#C/C(=C\c1cn(Cc2ccccc2)c2ccccc12)C(=O)NCc1ccco1 | 67.8
O=C(NNc1nc2ccccc2s1)Nc1ccccc1 | -254.7*
Fc1ccc(-c2cnc(-c3cccs3)o2)cc1 | -148.1*
Cc1ccc(-c2ccc(SCC(=O)Nc3ccc4c(c3)OCCO4)nn2)cc1 | -97.8*
CC(=O)Nc1ccc(OCc2ccc3c(c2)OCO3)cc1 | -150.6*
Cc1c(C(=O)N(C)c2ccc(Cl)cc2)cnn1-c1ccccc1 | -64.0*
O=C(Nc1nc(-c2ccccn2)cs1)C1CCCC1 | -96.8*
CN(C)c1ccc(NC(=O)Nc2cccc(Cl)c2)cc1 | -137.6*
CC(/C=N/N1CCN(c2ccccn2)CC1)=C\c1ccccc1 | -133.7*
SMILES | aSyn 5UTR act
CCOC(=O)c1sc(NC(=O)c2ccc(C)s2)cc1C | -170.4*
COCCCNC(=O)Cn1nnc(-c2ccc(NC(=O)c3ccccc3F)cc2)n1 | -95.4*
O=c1[nH]c(=O)n([C@H]2C[C@H](O)[C@@H](CO)O2)cc1C(F)(F)F | 76.5
CCOC(=O)c1cc(-c2ccc(OC)cc2)n[nH]1 | -72.8*
CCCn1nnc(NC(=O)c2ccc(Br)cc2)n1 | -137.1*
CCc1nc(-c2ccc(-c3ccc(OC)cc3)nc2OC)no1 | -132.4*
C(=C\c1ccccc1)/C=N/Nc1nc2ccccc2s1 | -191.2*
Cc1ccoc1C(=O)Nc1cccc2ccccc12 | -92.2*
COc1ccc(C(=O)NC(=S)Nc2cc(C)ccn2)cc1[N+](=O)[O-] | -67.5*
COc1cc(C2C3=C(Nc4ncnn42)c2ccccc2CC3)cc(OC)c1OC (centres undefined) | 82.6
Cc1nn(-c2ccccc2)c(Cl)c1/C=N/Nc1nc2ccccc2n1C | -120.9*
CCCC(=O)Nc1cc(C)c2c(=O)oc3ccccc3c2n1 | -73.9*
Cc1ccc(NC(=O)CSc2nccn2Cc2ccco2)cc1 | -85.5*
CCOC(=O)c1ccc(NC(=S)Nc2ccccc2)cc1 | -146.6*
O=C1CNC(=S)N1c1nc(-c2ccccc2)cs1 | -140.6*
O=C(Cn1cnc2c(cnn2-c2ccc(F)cc2)c1=O)NCc1ccco1 | -77.6*
O=C(/C=C/c1ccccc1)Nc1cccnc1Oc1ccccc1F | -125.7*
